Experimental data as given in PubChem BioAssay (NCI).
This is part of a sample that, as a whole, favours compounds with a hit. Of some 79,000 tested, about 15% had one in any assay. Activity calls are given as the source filed them. Cut-off read from the data, not from the text of the source: active = growth inhibition above about 70%; inactive = the rest.

What was measured:
[1] = NCI Yeast Anticancer Drug Screen. Data for the rad52 strain (AID 147);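 note: 0% = growth of vehicle-treated control cultures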; conditions: S. cerevisiae rad52 mutant growth inhibition, active compounds read high
Method in brief: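 Compounds are applied to a genetically defined yeast strain lacking normal DNA damage repair, and inhibition of growth is expressed relative to cultures given vehicle only.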

[2] = NCI Yeast Anticancer Drug Screen. Data for the wt1 strain (AID 149);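 note: 0% = growth of vehicle-treated wt1 cultures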; conditions: S. cerevisiae wt1 strain (SPY 50644) growth inhibition, active compounds read high
Method in brief: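 Compounds are added to wt1 yeast cultures. Growth is then measured. Inhibition is expressed relative to vehicle-treated controls.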

[3] = NCI Yeast Anticancer Drug Screen. Data for the rad50EPP+ strain (AID 151);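 note: 0% = growth of vehicle-treated control cultures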; conditions: S. cerevisiae rad50 mutant strain, active compounds read high
Method in brief: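 Compounds were applied to the rad50EPP+ yeast strain, which bears a defined DNA repair alteration, and growth inhibition was determined relative to vehicle-treated cultures.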

[4] = NCI Yeast Anticancer Drug Screen. Data for the mgt1 strain (AID 153); conditions: S. cerevisiae mgt1 mutant growth inhibition, active compounds read high
Method in brief: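 Strain: mgt1 yeast, one of a set carrying defined DNA damage repair or cell cycle control alterations. Compound-treated growth compared with vehicle.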

[5] = NCI Yeast Anticancer Drug Screen. Data for the rad50 strain (AID 155);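 note: 0% = growth of vehicle-only cultures of the same strain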; conditions: S. cerevisiae rad50 strain growth inhibition, active compounds read high
Method in brief: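 Inhibition values express reduced yeast growth in compound-treated cultures relative to vehicle-treated controls.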

[6] = NCI Yeast Anticancer Drug Screen. Data for the mec2-1 strain (AID 157); conditions: S. cerevisiae mec2-1 strain, active compounds read high
Method in brief: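 Strain: mec2-1 (DNA repair/cell cycle alteration). Compound exposure, then growth measured; inhibition expressed relative to vehicle.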

[7] = NCI Yeast Anticancer Drug Screen. Data for the rad14 strain (AID 159);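 note: 0% = growth of vehicle-treated control cultures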; conditions: S. cerevisiae rad14 strain growth inhibition, active compounds read high
Method in brief: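 A mutant yeast strain defective in DNA damage repair is treated with compound; inhibition of its growth is scored against untreated, vehicle-exposed cultures.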

[8] = NCI Yeast Anticancer Drug Screen. Data for the sgs1 mgt1 strain (AID 161);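 note: 0% = growth of cultures given vehicle only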; conditions: S. cerevisiae sgs1 mgt1 strain, active compounds read high
Method in brief: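 Read-out: growth inhibition vs vehicle controls. Cells: mutant yeast strain deficient in DNA damage repair.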

[9] = NCI Yeast Anticancer Drug Screen. Data for the CLN2oe strain (AID 163);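 note: 0% = growth of vehicle-only control cultures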; conditions: S. cerevisiae CLN2oe strain, active compounds read high
Method in brief: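 Growth of a genetically modified yeast strain is measured after compound exposure and compared with cultures given vehicle alone.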

[10] = NCI Yeast Anticancer Drug Screen. Data for the cln2 rad14 strain (AID 165);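 note: 0% = growth equal to vehicle treated cultures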; conditions: S. cerevisiae cln2 rad14 strain, active compounds read high
Method in brief: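 Compounds are applied to the cln2 rad14 yeast strain, and growth is then compared with that of vehicle-treated cultures to give inhibition.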

[11] = NCI Yeast Anticancer Drug Screen. Data for the bub3 strain (AID 167); conditions: S. cerevisiae bub3 mutant strain, active compounds read high
Method in brief: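 Steps: expose the mutant yeast strain to compound; grow alongside vehicle-treated cultures; measure growth; express inhibition against the vehicle cultures.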

[12] = NCI Yeast Anticancer Drug Screen. Data for the wt2 strain (AID 169);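 note: 0% = growth of vehicle-treated yeast cultures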; conditions: S. cerevisiae wt2 strain growth inhibition, active compounds read high
Method in brief: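 This strain belongs to a panel of yeast strains with defined genetic alterations in DNA damage repair or cell cycle control. Compounds are applied, and growth inhibition is measured against vehicle-treated cultures.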

[13] = NCI Yeast Anticancer Drug Screen. Data for the sgs1 strain (AID 173);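 note: 0% = growth of vehicle-only control cultures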; conditions: S. cerevisiae sgs1 mutant, active compounds read high
Method in brief: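 Growth of a yeast strain bearing a defined genetic alteration is measured after compound treatment. Inhibition is expressed relative to vehicle-only controls.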

[14] = NCI Yeast Anticancer Drug Screen. Data for the mlh1 rad18 strain (AID 175); conditions: S. cerevisiae mlh1 rad18 strain growth inhibition, active compounds read high
Method in brief: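 Read-out is yeast growth inhibition, calculated against vehicle-only controls. The compound was applied to a strain engineered with DNA damage repair alterations.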

[15] = NCI Yeast Anticancer Drug Screen. Data for the rad18 strain (AID 177); conditions: S. cerevisiae rad18 mutant growth inhibition, active compounds read high
Method in brief: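 Growth of the mutant yeast strain after compound exposure, normalised to vehicle-only cultures.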

[16] = NCI Yeast Anticancer Drug Screen. Data for the mlh1 strain (AID 171);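 note: 0% = growth of vehicle-treated control cultures of the same strain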; conditions: S. cerevisiae mlh1 strain growth inhibition, active compounds read high
Method in brief: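 Growth of the mutant yeast strain after compound exposure, expressed as inhibition relative to vehicle-only controls.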

[17] = at 5.0 µM (retest, dose inferred, filed as 0.5)
[18] = at 50.0 µM (retest, dose inferred, filed as 5.0)

Measured: growth inhibition

O=C(/C=C\c1cccc(C(F)(F)F)c1)c1ccccc1
active: [14]; [18] 78%
inactive: [1]; at 1.2 µM -3% | [1]; at 3.7 µM -2% | [1]; at 11.0 µM -1% | [1]; at 33.0 µM -3% | [1]; at 100.0 µM -3% | [2]; at 1.2 µM -1% | [2]; at 3.7 µM 2% | [2]; at 11.0 µM -1% | [2]; at 33.0 µM -3% | [2]; at 100.0 µM -5% | [3]; at 1.2 µM 1% | [3]; at 3.7 µM 0% | [3]; at 11.0 µM 3% | [3]; at 33.0 µM 4% | [3]; at 100.0 µM 9% | [4]; at 1.2 µM -3% | [4]; at 3.7 µM -1% | [4]; at 11.0 µM -3% | [4]; at 33.0 µM -2% | [4]; at 100.0 µM -4% | [5]; at 1.2 µM -3% | [5]; at 3.7 µM -3% | [5]; [17] -5% | [5]; at 11.0 µM -1% | [5]; at 33.0 µM -4% | [5]; [18] 40% | [5]; at 50.0 µM 20.3% | [5]; at 100.0 µM -1% | [6]; at 1.2 µM -4% | [6]; at 3.7 µM 0% | [6]; [17] -19% | [6]; at 11.0 µM 0% | [6]; at 33.0 µM 1% | [6]; [18] 3% | [6]; at 50.0 µM 20.1% | [6]; at 100.0 µM -5% | [7]; at 1.2 µM -2% | [7]; at 3.7 µM 1% | [7]; at 11.0 µM 2% | [7]; at 33.0 µM -2% | [7]; at 100.0 µM -3% | [8]; [17] 18% | [8]; [18] 59% | [8]; at 50.0 µM 36.4% | [9]; at 1.2 µM -2% | [9]; at 3.7 µM -11% | [9]; at 11.0 µM -5% | [9]; at 33.0 µM -5% | [9]; at 100.0 µM -10% | [10]; [17] 8% | [10]; [18] 10% | [10]; at 50.0 µM 1.55% | [11]; at 1.2 µM -2% | [11]; at 3.7 µM -6% | [11]; [17] 11% | [11]; at 11.0 µM -2% | [11]; at 33.0 µM -3% | [11]; [18] 49% | [11]; at 50.0 µM 26.1% | [11]; at 100.0 µM -9% | [12]; at 1.2 µM -2% | [12]; at 3.7 µM 0% | [12]; at 11.0 µM -2% | [12]; at 33.0 µM -2% | [12]; at 100.0 µM -4% | [13]; at 1.2 µM -2% | [13]; at 3.7 µM -3% | [13]; at 11.0 µM 1% | [13]; at 33.0 µM 0% | [13]; at 100.0 µM 3% | [14]; [17] 16% | [14]; at 50.0 µM 25.9% | [15]; at 1.2 µM 0% | [15]; at 3.7 µM 1% | [15]; at 11.0 µM 7% | [15]; at 33.0 µM 22% | [15]; at 100.0 µM 57%

OC(CCNCc1ccccc1)c1ccc2ccccc2c1 (stereo unspecified)
inactive: [1]; at 1.2 µM 15% | [1]; at 3.7 µM 42% | [1]; at 11.0 µM 69% | [2]; at 1.2 µM 2% | [2]; at 3.7 µM 33% | [2]; at 11.0 µM 41% | [2]; at 33.0 µM 60% | [3]; at 1.2 µM -5% | [3]; at 3.7 µM -12% | [3]; at 11.0 µM 13% | [3]; at 33.0 µM 27% | [3]; at 100.0 µM 21% | [4]; at 1.2 µM 14% | [4]; at 3.7 µM 34% | [4]; at 11.0 µM 63% | [5]; at 1.2 µM 15% | [5]; at 3.7 µM 44% | [5]; [17] 22% | [6]; at 1.2 µM -1% | [6]; at 3.7 µM 10% | [6]; [17] 15% | [6]; at 11.0 µM 22% | [6]; at 33.0 µM 47% | [6]; at 50.0 µM 37.9% | [6]; at 100.0 µM 58% | [7]; at 1.2 µM 32% | [7]; at 3.7 µM 56% | [8]; [17] 9% | [9]; at 1.2 µM 19% | [9]; at 3.7 µM 53% | [9]; at 11.0 µM 68% | [10]; [17] 29% | [11]; at 1.2 µM 29% | [11]; at 3.7 µM 45% | [11]; [17] 37% | [11]; at 11.0 µM 68% | [16]; at 1.2 µM -4% | [16]; at 3.7 µM 31% | [16]; at 11.0 µM 45% | [13]; at 1.2 µM 18% | [13]; at 3.7 µM 20% | [14]; [17] 51% | [14]; at 50.0 µM 65.7% | [15]; at 1.2 µM -1% | [15]; at 3.7 µM 31% | [15]; at 11.0 µM 45%
active: [1]; at 33.0 µM 87% | [1]; at 100.0 µM 90% | [2]; at 100.0 µM 72% | [4]; at 33.0 µM 84% | [4]; at 100.0 µM 96% | [5]; at 11.0 µM 72% | [5]; at 33.0 µM 92% | [5]; [18] 88% | [5]; at 50.0 µM 75.5% | [5]; at 100.0 µM 94% | [6]; [18] 76% | [7]; at 11.0 µM 85% | [7]; at 33.0 µM 96% | [7]; at 100.0 µM 99% | [8]; [18] 93% | [8]; at 50.0 µM 80.7% | [9]; at 33.0 µM 80% | [9]; at 100.0 µM 93% | [10]; [18] 80% | [10]; at 50.0 µM 75.2% | [11]; at 33.0 µM 91% | [11]; [18] 91% | [11]; at 50.0 µM 72% | [11]; at 100.0 µM 96% | [16]; at 33.0 µM 80% | [16]; at 100.0 µM 95% | [13]; at 11.0 µM 70% | [13]; at 33.0 µM 92% | [13]; at 100.0 µM 95% | [14]; [18] 96% | [15]; at 33.0 µM 70% | [15]; at 100.0 µM 87%
